Compounds with a hit are over-represented: about 8% of the library has one in this group of screens.
MCF10A rerep – inducers of DNA re-replication in MCF 10A breast cells; MCF 10A DNA re-replication, Hoechst nuclear intensity, 48 h; Potency, µM (titrated, usually from 46.1 µM), inactives show top-dose activity, positive = re-replication, actives largely listed as activators; 350,000 compounds, 2.9% hits; also: % of control where 0% means no effect; nearly all actives have a fitted effect of over 50% in size
KB-V1 cytotox – kills drug-selected multidrug resistant KB-V1 cells; Potency, µM (series often up to 46.1 µM), usual class: cytotoxic; 400,000 compounds, 3.4% hits; KB-V1 MDR cells viability, CellTiter-Glo, 72 h; also: % is scaled to controls: 0 for no effect and ±100 for the full control effect; nearly all actives have a fitted effect of over 60% in size
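Cytotoxicity toward P-gp-expressing KB-V1 cells was determined as loss of CellTiter-Glo luminescence after 72 h at 37 degrees C. Compounds were tested in quantitative HTS format across a concentration range, with curves fitted to normalized data.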
SW480 rerep – DNA re-replication induction in SW480 cells; Potency, µM (series often up to 46.1 µM), for the others: at the highest dose re-replication activation, usual class: activators; SW480 DNA re-replication, Hoechst DNA content imaging, 48 h; 340,000 compounds, 1.8% hits; also: % of control where 0% means no effect; nearly all actives have a fitted effect of over 55% in size
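SW480 cells exposed to compounds for 48 hr at 37 C, 5% CO2, then Hoechst-stained 40 min. Nuclear DNA content imaged by fluorescence scanning (405 nm excitation, 500-530 nm emission); re-replication scored as increased high-intensity nuclei.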
HT1080 IDH1KD tx – HT-1080 IDH1 knockdown cell toxicity (counter line); 360,000 compounds, 2% hits; HT-1080 IDH1 knockdown viability, ATP luminescence, 48 h; Potency, µM (highest dose often 46.1 µM), for the others: top-dose activity, negative = toxicity, hits mostly cytotoxic;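 also: 0% = DMSO wells and -100% = cell-free medium wells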
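CellTiter-Glo luminescence after 48 h compound exposure at 37 degrees C of IDH1-knockdown HT-1080 cells in 5% FBS RPMI. %Activity scaled between DMSO wells and cell-free media wells, with curves fitted and assigned curve classes.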
HT1080NT lethal – kills 2HG-producing HT-1080-NT fibrosarcoma cells; HT-1080-NT fibrosarcoma viability, CellTiter-Glo ATP luminescence, 48 h; Potency, µM (top dose mostly 46.1 µM), for the others: top-dose activity, negative = less viability, usual class: cytotoxic; 360,000 compounds, 1.6% hits;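 also: NT is the 2HG producing partner of a matched IDH1 knockdown line; 0% = DMSO-treated cells and -100% = media-only wells without cells; nearly all actives have a fitted effect of over 55% in size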
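A 48-hour cytotoxicity screen used HT-1080-NT cells plated 2 hours before compound delivery. ATP-based CellTiter-Glo luminescence measured viability, normalized to DMSO and no-cell controls.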
KB-3-1 tox – KB-3-1 parental cell cytotoxicity | KB-3-1 viability, CellTiter-Glo ATP luminescence, 72 h | Potency, µM (doses to about 46.1 µM), most hits filed as cytotoxic | 400,000 compounds, 1.4% hits; also: % is scaled to controls: 0 for no effect and ±100 for the full control effect; nearly all actives have a fitted effect of over 60% in size
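Screening of KB-3-1 cells (DMEM, 10% FBS, phenol-red free) ran from lowest to highest compound concentration; after 72 h at 37 °C viability was read luminescently and curves fitted.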
Numbers without * were called inactive; i = inactive; u = inconclusive; x = not tested or not shown; [ ] = remark or other dose. Calls follow the shape of the dose curve; as a rule, active = well fitted curve in the direction sought with a large enough effect; inconclusive = small, poorly fitted or top-dose-only effect, or another doubt; inactive = no such curve, though single readings can be large; an effect the other way counts as inactive or inconclusive. Potency is read from the fitted curve at half-maximal effect.

SMILES | MCF10A rerep | KB-V1 cytotox | SW480 rerep | HT1080 IDH1KD tx | HT1080NT lethal | KB-3-1 tox
Cc1cccc(CN2CCc3c(OCC(=O)N4CCCc5ccccc54)cccc3C2=O)c1 | u | u | 18.7% | u | u | 16.4µM*
CC(=O)Nc1ccccc1-c1nc2ccccc2n(C(C)C(=O)Nc2cccc(C)c2C)c1=O (configuration not stated) | x | i | x | x | x | i
Cc1ccccc1NC(=O)c1cc(N)ccc1N1CCCCC1 | 2.2% | 14.6µM* | -0.6% | -17.7% | -6.1% | i
C#CCN(C[C@@H]1[C@@H](OC(=O)NCCCCCC)[C@@H](OC(=O)NCCCCCC)Cn2c(=O)ccc(=O)n21)S(=O)(=O)c1ccc(C)cc1 | x | i | x | 4.11µM* | 4.61µM* | u
COC(=O)c1cc(C(=O)c2c(C)cc3ccccn23)cc([N+](=O)[O-])c1 | u | i | u | u | 16.4µM* | u
Cc1cc(C)c2c(c1)/C(=N/NS(=O)(=O)c1ccc(Br)cc1)CCC2 | 7.08µM* | u | 2.7% | -20.1% | -26.7% | i
O=C(CN1C(=O)NC(c2ccccc2)(c2ccccc2)C1=O)Nc1ccc2[nH]c(=O)[nH]c2c1 | -0.8% | i | 30.0% | 1.9% | 11.7% | i
C/C(=N\NC(=S)NCc1ccccc1)c1cccc(Br)c1 | -1.2% | u | -7.8% | u | -23.3% | i
COc1ccc(-c2csc(C(C)(O)c3cccc(F)c3)n2)cc1OC (configuration not stated) | x | i | x | -19.2% | -6.7% | i
COc1ccccc1C(=O)NCCC(=O)NCCOc1ccccc1 | 1.6% | i | 4.2% | 9.9% | -19.6% | i
CCOC(=O)C1CCN(C(=O)c2cccc(NS(=O)(=O)c3ccc(F)c(F)c3)c2)CC1 | -4.2% | i | -0.9% | 2.5% | 15.1% | i
Cc1[nH]n(-c2ccccc2)c(=O)c1C=Nc1ccc(S(N)(=O)=O)cc1 | 4.5% | i | -69.4% | -17.5% | 4.8% | i
COc1ccccc1C1CC(=O)Nc2cc3c(cc21)OCCO3 (configuration not stated) | 3.66µM* | 5.8µM* | 2.06µM* | 1.78µM* | 2.24µM* | u
Cc1ccc(NC(=O)COc2ccccc2)cc1Cl | u | i | 0.4% | 13.5% | 21.2% | i
Cc1cc(C)n(CC(O)CN(c2cccc([N+](=O)[O-])c2)S(=O)(=O)c2ccccc2)n1 (configuration not stated) | 2.2% | i | 2.1% | 16.3% | -9.6% | i
COc1ccc(Cn2nnnc2C(c2cccs2)N2CCSCC2)cc1 (configuration not stated) | -1.4% | i | 0.5% | -2.0% | 6.4% | i
COc1ccc(C2C(C#N)=C(SC)NC3=C2C(=O)CC(C)(C)C3)cc1 (configuration not stated) | 16.4% | u | 0.8% | -13.2% | -8.5% | u
COc1ccc(-c2c(C#N)c(N)nc3c2CCc2ccccc2-3)cc1OC | 1.64µM* | 5.17µM* | u | 20.6µM* | u | 5.8µM*
N#CCCn1cc(/C=N/O)c(-c2ccc(Cl)cc2)n1 | 9.9% | i | 1.6% | -24.6% | -2.1% | i
O=C(c1cccc(S(=O)(=O)N2CCCCC2)c1)N1CCCCC1 | 8.2% | 14.6µM* | -2.5% | 5.5% | 5.0% | i
CCc1cccc2c(C(=O)CN3C(=O)NC4(CCCCCC4)C3=O)c[nH]c12 | u | u | 9.4% | 5.8µM* | u | u
COc1ccc(-c2cc(-c3cccs3)nc(OC)c2C#N)cc1OC | 6.51µM* | 4.61µM* | u | u | u | u
O=C(CN1CCc2ccccc2C1)N1CCN(S(=O)(=O)c2ccccc2)CC1 | 21.4% | u | -10.1% | 5.6% | 2.0% | i
COc1ccc(C(CNC(=O)c2cc3c(s2)CCC(C)C3)N2CCOCC2)cc1 (configuration not stated) | u | i | 5.2% | -11.4% | -0.2% | i
CCN(CC)S(=O)(=O)c1ccc(C)c(NC(=O)CSc2nc3ccc(C)cc3[nH]2)c1 | 4.6% | 14.6µM* | x | -28.7% | -23.2% | i
SMILES | MCF10A rerep | KB-V1 cytotox | SW480 rerep | HT1080 IDH1KD tx | HT1080NT lethal | KB-3-1 tox
COc1ccc(Cn2nnnc2C(C(C)C)N2CCN(c3ccccc3OC)CC2)cc1 (configuration not stated) | 8.1% | u | 0.8% | -0.9%[9.24 µM] | -17.8% | 18.4µM*
Cc1ccc(-n2ncc3c(SCc4cccnc4)ncnc32)c(C)c1 | 10.7% | 5.8µM* | 2.3% | u | u | i
COc1ccccc1N1CCN(C(c2ccccc2)c2nnnn2Cc2ccccc2)CC1 (configuration not stated) | x | i | x | x | x | u
CCc1ccc(C(=O)NNc2cc(Cl)cc(Cl)c2)cc1 | 25.8% | u | 11.3% | u | -28.0% | i
C[C@@]12C(=O)Nc3ccc(Cl)cc3C(=O)N1[C@H]1c3cc(Br)ccc3OC[C@@H]1[C@@H]2c1ccccc1 | 1.3% | i | 16.4µM* | -13.9% | -23.9% | i
O=C(Nc1ccccc1)C(Cc1ccccc1)NC(=O)C12CC3CC(CC(C3)C1)C2 (configuration not stated) | -1.6% | i | -4.4% | 5.0% | 12.8% | i
CCc1ccccc1S(=O)(=O)Cc1ccc(C(=O)NC2CCCC2)o1 | -6.0% | i | -7.6% | 10.1% | -0.7% | i
O=C(c1cccc(Br)c1)c1cn(-c2ccccc2)nc1C(=O)c1ccccc1 | 2.0% | 11.6µM* | 6.4% | 4.3% | 8.1% | i
COC(=O)[C@@H](CC(C)C)NS(=O)(=O)N(Cc1ccccc1)[C@@H](CC(C)C)C(=O)OC | u | u | 6.0% | 3.3% | 0.9% | u
Cc1cc(NC(=O)c2ccccc2F)n(-c2nc3ccccc3[nH]2)n1 | u | 14.6µM* | 5.3% | -18.2% | u | u
Oc1ccccc1C1=Nc2ccccc2N=C(c2cccs2)C1 | u | 23.1µM* | 22.7% | u | -22.2% | i
O=C(Nc1cccc(Cl)c1)C1CCN(c2nc3ccccc3nc2C(F)(F)F)CC1 | x | u | x | x | x | i
COc1ccc(S(=O)(=O)N2CCCCCC2)cc1C(=O)NCCOc1ccc(C)cc1 | 25.7% | 9.2µM* | 22.4% | 0.9% | -7.7% | i
c1ccc(CNc2ncnc3c2cnn3Cc2ccccc2)cc1 | 26.8% | u | 0.8% | 7.94µM* | 7.94µM* | u
COc1ncnc2c1ncn2CCCNCc1ccc2c(c1)OCO2 | x | i | x | -3.0% | -0.1% | i
Cc1nn(-c2ccc(F)cc2)c2sc(C(=O)N3CCCCCC3)cc12 | u | i | 4.7% | -27.0% | -18.4% | i
COc1cc2c(cc1OC)C(COc1ccccc1OC)N(C(=O)C(C)C)CC2 (configuration not stated) | -4.1% | u | 2.4% | 9.7% | 9.2% | i
CCOc1ccc(C(CN2CCOCC2)C(C)=O)cc1OC (configuration not stated) | x | u | x | 10.3µM* | 20.6µM* | u

From PubChem
